# Screening results: PubChem, National Center for Advancing Translational Sciences (NCATS)
# The list is not random: actives were taken first. Their share in the collection is about 0.9%.
# LMNA splice mod: qHTS Assay for Modulators of Lamin A Splicing | HeLa LMNA splicing GFP/RFP minigene ratio, 48 h | AID 1487, 2009 | Potency, µM (top dose mostly 46.1 µM), hits mostly inhibitors | actives 0.01% (n = 200,000); active means well fitted inhibition curve with a large enough effect in the signal ratio, with a control signal flat, not every such curve was filed as active; inconclusive means small, poorly fitted or top-dose-only effect, or effect the other way, or a change in a side signal; the % refers to the signal ratio
#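 Read-out is the ratio of GFP to DsRed2 object intensity, acquired by 488 nm laser-scanning cytometry on HeLa lamin A-EGFP minigene reporter cells. Compound incubation 48 hrs at 37 °C in Opti-MEM with 2% FBS; DMSO 0.5% final.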
# GCN5L2 inh: qHTS Assay for Inhibitors of GCN5L2 | Histone acetyltransferase KAT2A (Homo sapiens), Q92830 | GCN5L2 HAT assay, ThioGlo1 CoA-SH fluorescence | Potency, µM (series often up to 58.9 µM), actives largely listed as inhibitors | actives 0.21% (n = 390,000) | AID 504327, 2011
#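 Enzyme at 20nM final was mixed with library compounds for 15 min at room temperature. Peptide H3(1-25) at 75uM, acetyl-CoA at 70uM and ThioGlo1 at 50uM were then added. Plates were read immediately and after 20 min (Ex340nm/Em540nm).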
# TDP1 inh: qHTS Assay for Inhibitors of Tyrosyl-DNA Phosphodiesterase (TDP1); actives 0.28% (n = 350,000); Tyrosyl-DNA phosphodiesterase 1 (Homo sapiens), Q9NUW8; recombinant TDP1, AlphaScreen DNA substrate cleavage; AID 485290, 2010; Potency, µM (titrated, usually from 130 µM), hits mostly inhibitors; further: nearly all actives have a fitted effect of over 40% in size
#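 AlphaScreen read-out: signal falls as enzyme removes the 3' tyrosine-FITC from a 5'-biotinylated DNA oligo (15 nM, 5 min, RT). Enzyme was E. coli-made recombinant Tdp1 at 1 nM, exposed to compound for 15 min beforehand; beads 10 ug/ml, 10 min.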
# APE1 inh-1: qHTS Assay for Inhibitors of the Human Apurinic/apyrimidinic Endonuclease 1 (APE1). DNA repair nuclease/redox regulator APEX1 (Homo sapiens), P27695. Potency, µM (doses to about 65.8 µM), most hits filed as inhibitors. actives 0.35% (n = 350,000). recombinant APE1, TAMRA/BHQ-2 abasic DNA cleavage fluorescence; further: nearly all actives have a fitted effect of over 55% in size
#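 APE1 at 0.75 nM preincubated 15 min at room temperature with compound. Reaction then started with 50 nM double-stranded THF-abasic substrate labelled with TAMRA/BHQ-2, and 525/598 nm fluorescence read kinetically. Activity taken as third-minus-first read difference, normalized to DMSO and NSC13755 controls.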
# BLM inh-1: qHTS Assay for Inhibitors of Bloom's syndrome helicase (BLM); recombinant BLM DNA unwinding, fluorescence dequenching; actives 0.2% (n = 350,000); RecQ-like DNA helicase BLM (Homo sapiens), P54132; Potency, µM (highest dose often 56.1 µM), actives largely listed as inhibitors; further: nearly all actives have a fitted effect of over 35% in size
# RECQ1 inh-1: qHTS Assay for Inhibitors of RecQ-Like Dna Helicase 1 (RECQ1) | RECQ1 DNA unwinding, red fluorescence kinetic read | actives 0.54% (n = 240,000) | AID 2549, 2010 | ATP-dependent DNA helicase Q1 (Homo sapiens), P46063 | Potency, µM (doses to about 57.3 µM), actives largely listed as inhibitors; further: nearly all actives have a fitted effect of over 30% in size
# Target sequence (P46063 whole entry, looked up): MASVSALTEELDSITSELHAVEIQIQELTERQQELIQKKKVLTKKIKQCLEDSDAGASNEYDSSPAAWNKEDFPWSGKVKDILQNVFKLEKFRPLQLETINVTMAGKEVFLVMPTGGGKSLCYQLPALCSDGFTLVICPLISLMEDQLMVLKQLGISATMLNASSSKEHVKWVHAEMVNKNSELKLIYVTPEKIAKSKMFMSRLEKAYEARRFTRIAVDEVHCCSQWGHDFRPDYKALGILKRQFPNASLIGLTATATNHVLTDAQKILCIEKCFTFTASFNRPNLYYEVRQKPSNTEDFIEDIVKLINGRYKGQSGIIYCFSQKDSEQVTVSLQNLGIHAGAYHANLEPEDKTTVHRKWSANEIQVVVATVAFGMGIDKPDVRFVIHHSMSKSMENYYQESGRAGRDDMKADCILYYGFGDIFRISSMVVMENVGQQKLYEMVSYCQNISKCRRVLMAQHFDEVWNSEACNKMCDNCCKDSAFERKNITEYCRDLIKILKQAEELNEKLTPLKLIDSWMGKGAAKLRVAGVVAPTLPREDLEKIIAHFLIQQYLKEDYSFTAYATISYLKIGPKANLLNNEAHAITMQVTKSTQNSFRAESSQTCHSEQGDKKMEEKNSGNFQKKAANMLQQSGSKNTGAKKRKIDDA
#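 RECQ1T1 50 nM; forked duplex (20 bp + 30-nt ss tails) 200 nM, ATP 2 mM final; pH 8.0, 2 mM MgCl2, 2.5 ug/ml poly(dI-dC); 15 min compound preincubation; discontinuous kinetic read over 2 h at RT.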
# EndoIV counter: Counterscreen for APE1 Inhibitors: qHTS Assay for Inhibitors of Endonuclease IV; Potency, µM (doses to about 27.1 µM), usual class: inhibitors; AID 2565, 2010; E. coli Endo IV, fluorogenic AP-site DNA cleavage; actives 4% (n = 560); shares compounds with APE1 inh-1
# APE1 inh-2: Confirmation qHTS Assay for Inhibitors of the Human Apurinic/apyrimidinic Endonuclease 1 (APE1) | Potency, µM (series often up to 57.1 µM), most hits filed as inhibitors | purified APE1, fluorogenic abasic-site DNA cleavage | actives 44% (n = 750) | shares compounds with APE1 inh-1; further: nearly all actives have a fitted effect of over 30% in size
# BLM inh-2: qHTS Confirmation Assay for Inhibitors of Bloom's syndrome helicase (BLM); Potency, µM, most hits filed as inhibitors; BLM DNA unwinding, fluorescence quenching, biochemical; actives 40% (n = 220); shares compounds with BLM inh-1;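 further: strand separation dequenches TAMRA so unwinding raises red fluorescence; series mostly up to about 69 µM; nearly all actives have a fitted effect of over 45% in size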
# RECQ1 conf: Confirmation qHTS Assay for Inhibitors of RecQ-Like Dna Helicase 1 (RECQ1). RECQ1 helicase DNA unwinding, fluorescence. AID 2708, 2010. actives 28% (n = 610). Potency, µM (top dose mostly 229 µM), most hits filed as inhibitors. shares compounds with RECQ1 inh-1; further: nearly all actives have a fitted effect of over 45% in size
# ADP FP counter: Counterscreen for RECQ1 Inhibitors: ADP Fluorescence Polarization Displacement Assay. shares compounds with RECQ1 inh-1. ADP fluorescence polarization displacement counterscreen. Potency, µM (highest dose often 228 µM), most hits filed as inhibitors. actives 27% (n = 530). AID 2711, 2010; further: nearly all actives have a fitted effect of over 45% in size
# RECQ1 inh-2: Confirmation qHTS Assay for Inhibitors of RecQ-Like Dna Helicase 1 (RECQ1) - Round 2 Cherry Picks | shares compounds with RECQ1 inh-1 | recombinant RECQ1 DNA unwinding, red fluorescence | Potency, µM (titrated, usually from 119 µM), hits mostly inhibitors | actives 15% (n = 1,100) | AID 504841, 2011; further: nearly all actives have a fitted effect of over 50% in size
# Numbers stand for hits; n = inactive; u = inconclusive; x = no result shown; ! = repeats disagree. Unless noted, the call rests on the fitted dose curve; in most records, active means well fitted curve in the direction sought with a large enough effect; inconclusive means small, poorly fitted or top-dose-only effect, or another doubt; inactive means no such curve, though single readings can be large; an effect the other way counts as inactive or inconclusive.
SMILES,LMNA splice mod,GCN5L2 inh,TDP1 inh,APE1 inh-1,BLM inh-1,RECQ1 inh-1,APE1 inh-2,others
O=c1c(O)c(-c2ccc(O)c(O)c2)oc2cc(O)cc(O)c12,u,n,n,1.26µM!,n,1.78µM!,n,EndoIV counter=n;RECQ1 conf=u;ADP FP counter=12.6µM
CCc1nnc(NC(=O)CSc2ccc(-c3ccco3)nn2)s1,x,u,22.4µM,u,14.1µM,u,u,BLM inh-2=u;RECQ1 inh-2=n
Cc1cccc(N)c1C,x,x,n,n,x,n,x,
Cc1c(F)c(F)c(COC(=O)C2C(/C=C(\Cl)C(F)(F)F)C2(C)C)c(F)c1F (stereo not drawn),x,n,n,n,n,n,x,
O=C1NC(=O)N(Cc2ccccc2)C(=O)/C1=C\c1ccco1,u,u,n,u,u,u,x,
CC(=O)Nc1ccc(N=Cc2c(O)n(Cc3ccco3)c(=O)[nH]c2=O)cc1,u,n,17.8µM,u,u,u,n,RECQ1 inh-2=u
c1nc[nH]n1,x,x,n,n,x,n,x,
Cc1c2ccncc2c(C)c2c1[nH]c1ccccc12,u,n,50.1µM,u,n,4.47µM!,u,EndoIV counter=1µM;RECQ1 conf=u
C/C=C1/C[N@@+]2(C)CC[C@]34C(=C(C=O)[C@H]1C[C@H]32)Nc1ccccc14,x,n,n,n,x,n,x,
